According to PubChem BioAssay AID894 (National Center for Advancing Translational Sciences (NCATS), 2007):
Several values for one entry are separate records, joined by “and”; a condition that tells them apart may be missing. Equal entries are not always repeated. In all, about 150,000 compounds went through this assay and about 6,500 (4.3%) were called active. Inconclusive results (about 12%) are left out. Calls come from the whole dose curve; as a rule, active = well fitted inhibition curve with a large enough effect (not every such curve was filed as active); inconclusive = small, poorly fitted or top-dose-only effect, or another doubt; inactive = no such curve, though single readings can be large or run the other way. Only a selection was taken, and actives are over-represented in it overall.

molecular target: 15-hydroxyprostaglandin dehydrogenase [NAD(+)] (Homo sapiens) (UniProt P15428); assay: qHTS Assay for Inhibitors of HPGD (15-Hydroxyprostaglandin Dehydrogenase); details: purified HPGD, NADH fluorescence kinetic, PGE2 substrate; activity change, negative = inhibition: hits give low values
Sequence (P15428 whole entry, looked up): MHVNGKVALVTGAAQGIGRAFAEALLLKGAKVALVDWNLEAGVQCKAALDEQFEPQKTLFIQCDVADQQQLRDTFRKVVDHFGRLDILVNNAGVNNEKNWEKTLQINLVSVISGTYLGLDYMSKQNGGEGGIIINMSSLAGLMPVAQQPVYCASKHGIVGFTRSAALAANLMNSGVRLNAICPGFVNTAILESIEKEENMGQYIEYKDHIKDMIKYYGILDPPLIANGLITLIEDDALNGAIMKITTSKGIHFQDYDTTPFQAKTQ
Procedure, shortened: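 NADH formation kinetics: reaction with 30 uM PGE2 and 1 mM NAD+ (final), 20 nM enzyme, Tris-HCl pH 8 with Tween 20, after 15 min compound preincubation at room temperature. Fluorescence change, last versus first of five reads.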
% is set by controls: 0 for no effect and ±100 for the full control effect; potency is the fitted concentration of half-maximal effect.

Activity change, negative = inhibition, inactive:
Cc1sc2nc(CSCC(=O)Nc3c(Cl)cccc3Cl)[nH]c(=O)c2c1C -14%
S=C(NCc1ccc(Cl)cc1)NC1CCCCC1 -2.44%
Nc1nc(NC(=O)/C=C/c2ccccc2)nn1-c1ccccc1 -3.01%
COC1=CCC2([N+](=O)[O-])CN(CC(=O)O)CC1([N+](=O)[O-])C2 (centres undefined) -5.2%
CCCCN(CC)C(=S)Nc1ccc2nc3n(c(=O)c2c1)CCCCC3 -1.94%
O=C(COC(=O)c1cc2c(s1)CCCC2)NCc1ccccc1Cl -9.08%
CSc1nc2sc3c(c2c(=O)[nH]1)CCc1ccccc1-3 -7.61%
Cc1ccc(C(=O)C(=S)N2CCOCC2)cc1 -3.51%
Nc1c(C(=O)NCc2ccccc2)sc2nc3c(cc12)C(=O)CCC3 -24.2%
C=CCC1CCC(=O)N2CCCC12 (centres undefined) -1.41%
CC(C)(C)c1ccc(C(=O)NCCC(=O)NCc2ccco2)cc1 -15.3%
Cc1cc(C)cc(C(=O)N2CCN=C2SCc2ccc([N+](=O)[O-])cc2)c1 -11.7%
Cc1ccc(CCCOC(=O)C[N+]2(C)CCCC2)cc1 -8.3%
O=C(Nn1c(SCc2ccc([N+](=O)[O-])cc2)nc2ccccc2c1=O)c1ccc(F)cc1 -26.2%
COCc1c(C(=O)N/N=C/C2CC=CCC2)nnn1-c1nonc1N (centres undefined) -10.3%
O=C(CCOc1ccccc1)NCc1ccccc1 -13.4%
O=C(CN1CCN(S(=O)(=O)c2ccc(Br)cc2)CC1)Nc1ccccc1C(=O)c1ccccc1 -12.5%
O=C(O)Cc1ccc(-c2ccccc2)cc1 -9.59% and -19%
COc1ccc(CC(=O)Nc2cc(S(=O)(=O)N3CCCCC3)ccc2N2CCN(C)CC2)cc1 -7.18%
O=C(CN1C(=O)/C(=C\c2ccccc2F)SC1=S)Nc1nc2ccccc2s1 -21.2%
CC(C)CNC(=O)COC(=O)/C=C/c1ccco1 -11.3%
COc1ccc(/C=C(/NC(=O)c2ccc(C)cc2)c2nc3ccccc3[nH]2)cc1OC -24.1%
Cc1ccn(-c2cccc(-n3ccc(C)n3)n2)n1 -19.2%
CN(C)c1ccc(/C=N\S(=O)(=O)c2ccccc2)cc1 -10.7%
O=C(CN1C(=O)/C(=C\c2ccc(C(F)(F)F)cc2)Sc2ccccc21)NCc1ccco1 33.1%
Cc1cc(C)cc(Oc2nc3c(C)cccn3c(=O)c2/C=C(\C#N)C(=O)NC2CCS(=O)(=O)C2)c1 (centres undefined) -10.8%
Cc1cc(C(=O)Nc2c(C)n(C)n(-c3ccccc3)c2=O)cs1 -6.25%
COc1ccc(CCN(C(=O)COc2ccccc2)c2nc(-c3ccccc3)cs2)cc1OC -5.33%
Cc1ccc(CNC(=O)c2ccccc2CCc2ccccc2)cc1 -19.3%
COC(=O)/C(=C1\Oc2ccc(C(C)(C)C)cc2S1)C(F)(F)F -12.2%
Cc1c(Cl)cccc1NC(=S)NCc1ccc2c(c1)OCO2 -5.45%
Cc1ccc(C(=O)OCc2nc(N)nc(Nc3ccccc3C)n2)cc1 -0.25%
O=C(COC(=O)Cn1cnc2ccccc2c1=O)NCC12CC3CC(CC(C3)C1)C2 -2.81%
N#Cc1ccccc1NC(=O)c1cccc(COc2ccc(Cl)cc2Cl)c1 -14.4%
c1nnc2c3c4c(sc3ncn12)CCC4 -16.5%
O=C1C=C(c2ccccc2)CCC1 -3.18%
NC(=O)C1CCN(C(=O)c2ccc(-c3ccccc3)cc2)CC1 -4.39%
CCOC(=O)C(C)Sc1nnc(CSc2nc3nc(C)cc(C)n3n2)o1 (centres undefined) -7.77%
Cn1nnc(NC(=O)CSc2ncn[nH]2)n1 -3.42%
CCn1c(SCC(=O)c2ccc3ccccc3c2)nnc1-c1cccs1 -18.4%
COc1ccc(-c2cc(C(=O)NCc3ccco3)no2)cc1OC -10.4%
CC1(c2ccccc2)CC(C)(C)N(C(=O)c2cc([N+](=O)[O-])cc([N+](=O)[O-])c2)c2ccccc21 (centres undefined) -4.13%
COc1ccc(-c2nc3c(c4c2C[C@H](c2ccccc2)OC4)CN(S(=O)(=O)c2c(C)noc2C)CC3)c(C)c1 -1.95%
O=C(NCc1ccco1)C1(c2ccc(Cl)cc2)CCCC1 -8.03%
CN(CC(=O)NCCc1ccccc1)S(=O)(=O)c1cnc[nH]1 -0.3%
COc1ccc(-c2oc3cc(OC)ccc3c2C(=O)c2ccc(C#N)cc2)cc1 -8.41%
COc1ccc(Br)cc1C(=O)Nc1cccc(C)c1C -28.1%
Cc1c(NC(=O)Nc2ccccc2)cccc1[N+](=O)[O-] -4.65%
CCCCNS(=O)(=O)c1ccc2nc(SCC(=O)Nc3cc(C)cc(C)c3)[nH]c2c1 -21.1%
Cn1c(=NC(=O)c2cnccn2)sc2ccccc21 -8.2%
CCOP(=O)(OCC)C(Nc1cccc(C)c1)c1ccc(F)cc1 (centres undefined) -7.61%
CCCc1nc(SCC(=O)Nc2ccc(S(=O)(=O)N(C)C)cc2)c2ccccc2n1 -22.1%
O=[N+]([O-])c1ccc(N2CCNCC2)cc1NCc1cccnc1 -18.8%
O=C(/C=C/c1ccc([N+](=O)[O-])cc1)NCCSCc1ccco1 -22.9%
O=[N+]([O-])c1cccc(S(=O)(=O)N2CCCCCC2)c1 -12%
CC(Nc1oc(-c2ccccc2)nc1-c1ccccc1)c1ccccc1 (centres undefined) 0.641% and -7.86%
COC(=O)c1cn(-c2ccccc2)nc1-c1cccnc1 -1.05%
O=[N+]([O-])c1ccc(N/N=C2/CCCCC2c2ccccn2)c([N+](=O)[O-])c1 (centres undefined) -4.22%
CC(=O)NC1=NN(C(C)=O)C(C)(CCS(=O)(=O)c2ccc(Cl)c(Cl)c2)S1 (centres undefined) -9.18%
COc1ccc(Nc2ncnc3ccc(OC)cc23)cc1 -4.83%
CCCCC/C=C\C/C=C\C/C=C\CCCCC(=O)NCC(=O)O -3.51%
CCOC(=O)C1=NO[C@@]2(C=C(Br)C(=O)[C@H]3O[C@H]32)C1 -23%
COC(=O)c1ccc(CSc2nc3cc(Cl)ccc3o2)cc1 -20.6%
COc1cccc(C(=O)NNC(=O)c2ccccc2Br)c1 -0.052%
COc1ccc(-c2nc(-c3ccccc3)oc2Nc2ccc3ccccc3c2)cc1 -1.48%
O=C(CN1CCN(c2ccc(O)cc2)CC1)Nc1cc(S(=O)(=O)N2CCOCC2)ccc1Cl -5.21%
CCc1c(C)n([O-])c2c([n+]1=O)CCCCC2 -4.11%
C/C=C/c1ccc(OCCOc2ccc(C=O)cc2OC)c(OC)c1 -16.6%
Cc1nc2ccccc2cc1C(=O)N/N=C/c1ccc([N+](=O)[O-])cc1 -5.88%
O=C(NCc1ccco1)c1ccc(CS(=O)(=O)Cc2ccc(F)cc2)o1 2.28%
O=C(c1cncc(Br)c1)N1CCN(c2ccc([N+](=O)[O-])cc2)CC1 -27.4%
Cc1ccc(C(=O)Nc2c(C#N)c(C)c(C)n2Cc2ccccc2)cc1 -7.72%
CCOC(=O)c1nc(-c2ccc3c(c2)OCO3)[nH]c1C -11.1%
C=CCOC(=O)NC(c1ccc(F)c(F)c1)C(C(=O)COC)C(=O)OC (centres undefined) -10.1% and -9.32%

Potency, active:
COc1ccc([N+](=O)[O-])cc1N(CC(O)Cn1nnc2ccccc21)S(=O)(=O)c1ccc(C)cc1 (centres undefined) 28.2 µM
Cc1cccn2c(=O)c(/C=C(\C#N)S(=O)(=O)c3ccc(Cl)cc3)c(N3CCC(C(N)=O)CC3)nc12 15.8 µM
O=C(Nc1ccccc1)c1nnsc1S(=O)(=O)c1ccc(Cl)cc1 11.2 µM
Cc1cc2cc(CNC(=O)c3cccs3)ccc2[nH]1 7.08 µM
COCCNC(=O)COc1ccc(C)c(C)c1 20 µM
Cc1ccc(/C=N/NC(=O)c2sccc2OCc2ccc(F)cc2)cc1 31.6 µM
O=C(C1CCN(c2nnc(-n3cccc3)s2)CC1)N1CCc2ccccc2C1 14.1 µM
CCCCCn1c(SCCC(C)C)nc2c1c(=O)[nH]c(=O)n2C 20 µM
S=c1[nH]nc(SCc2ccccc2Cl)c2[nH]cnc12 1.26 µM
CCS(=O)(=O)Nc1ccc(C2=NN(S(=O)(=O)c3ccc(F)cc3)C(c3ccco3)C2)cc1 (centres undefined) 12.6 µM
Cc1nc2ccc(C(=O)N3CCSCC3)cc2s1 1.58 µM
Cn1cnc([N+](=O)[O-])c1Sc1ccccc1 15.8 µM
O=C(CSc1nc(-c2ccco2)cc(C(F)(F)F)n1)N1CCc2ccccc2C1 2.24 µM
C=CCn1c(CSc2nc3ccccc3s2)nnc1SCC(=O)NCc1ccco1 17.8 µM
CCCCN(CC)C(=O)c1ccc2c(c1)OCO2 12.6 µM
COC(=O)c1cc(C(=O)CSc2nc(C)cc(C)n2)ccc1O 17.8 µM
O=c1[nH]n(-c2cccc(Cl)c2)c2ncccc12 6.31 µM
COC(=O)C1=C(C)NC2=C(C(=O)c3ccccc32)C1c1ccc(-c2ccc(C(=O)O)cc2)o1 (centres undefined) 17.8 µM
Cc1c(C(=O)NCc2ccccc2)cnn1-c1ccccc1 17.8 µM
Cc1cc(=O)[nH]c(SCc2cc(Cl)ccc2OC(F)F)n1 14.1 µM
